Measurements taken from PubChem BioAssay (EPA / NIEHS).
Calls of active or inactive are those of the source. Rule for the calls: active = hit-call score of the fitted dose curve at least 0.9, where 1 is the maximum; inactive = score below 0.9.

The compounds below were run on Plasminogen activator inhibitor-1 (PAI1), SERPINE1 (gene 5054) (assay: BSK_hDFCGF_PAI1: BioMAP Diversity Plus: hDFCGF Assay for Plasminogen activator inhibitor-1 (PAI1) Biomarker Activity (AID 2283066)). Details: primary human foreskin fibroblasts; actives raise or lower the signal.
Protocol: BSK_hDFCGF is a cell-based, multiplexed-readout assay that uses foreskin fibroblast, a human skin primary cell, with measurements taken at 24 hours after chemical dosing in a 96-well plate.BSK_hDFCGF_PAI1 is an assay component measured in the BSK_hDFCGF assay. It measures PAI-1 antibody related to regulation of gene expression using ELISA technology.Data from the assay component BSK_hDFCGF_PAI1 was analyzed into 1 assay endpoint. This assay endpoint, BSK_hDFCGF_PAI1, was analyzed with bidirectional fitting relative to DMSO as the negative control and baseline of activity. Using a type of binding reporter, gain or loss-of-signal activity can be used to understand changes in the signaling as they relate to the gene SERPINE1. Furthermore, this assay endpoint can be referred to as a primary readout, because this assay has produced multiple assay endpoints where this one serves a signaling function. To generalize the intended target to other relatable targets, this assay endpoint is annotated to the cytokine intended target family, where the subfamily is plasmogen activator inhibitor.
The levels of cell surface (or secreted, indicated by the prefix "s") biomarker endpoints were measured by ELISA. Overt cytotoxicity to cells in confluent adherent cultures (all systems other than the BT system) was assessed by measuring total protein levels using sulforhodamine B (SRB) staining in parallel cultures at the time of biomarker measurements, indicated as SRB endpoints. For proliferation assays for adherent cell types, individual cell types are cultured at sub-confluence and relative cell numbers quantified by SRB staining at time points optimized for each system (48 h: 3C and CASM3C systems; 72 h: BT and HDF3CGF systems; 96 h: SAg system). SRB was performed by staining cells with 0.1% SRB after fixation with 10% TCA and reading wells at 560 nm.Viability and proliferation of PBMC (T cells) was quantified by Alamar Blue reduction for the SAg and BT systems. For PBMC viability (referred to as PBMC Cytotoxicity within the assay endpoint names), cells were plated (75,000/well in a 96-well plate) and then chemical samples added for 1 h before addition of activators, SEB and TSST-1 (20 ng/mL final concentration each). Cells were incubated for 90 h. Then, Alamar Blue (20 uL/well) (Invitrogen, Cat DAL1100) was added for 6 h, and the plates were read with a fluorescence microplate reader at 546/580 nm (excitation/emission). For PBMC proliferation, cells were plated and activated as above but incubated for only 16 h prior to addition of Alamar Blue. Plates were read after 6 h.

Row | SMILES | outcome | AC50
1 | CCCC(=O)OCCC(C)C | inactive | –
2 | O=C1O[C@H]([C@@H](O)CO)C(O)=C1O | inactive | –
3 | CC(=O)N1CCN(c2ccc(OC[C@H]3CO[C@](Cn4ccnc4)(c4ccc(Cl)cc4Cl)O3)cc2)CC1 | – | 34.2 µM (active)
4 | CC1=CC(=O)/C(=C(/C)O)C(=O)O1 | inactive | –
5 | CCCCCCCCCCCC[N+](C)(C)C | – | 20 µM (active)
6 | CC[C@@H]1C[C@H](N(Cc2cc(C(F)(F)F)cc(C(F)(F)F)c2)C(C)=O)c2cc(C(F)(F)F)ccc2N1C(=O)OC(C)C | inactive | –
7 | CCCCCCCCCCCO | inactive | –
8 | CN(C)C(=O)C1(N2CCCCC2)CCN(CC[C@@]2(c3ccc(Cl)c(Cl)c3)CN(C(=O)c3ccccc3)CCO2)CC1 | – | 12.3 µM (active)
9 | CN1C(=O)N(c2ccccc2Br)Cc2cnc(Nc3ccc4c(c3)OCC(CO)O4)nc21 (stereo not given) | – | 3.21 µM (active)
10 | CN(C[C@@H](CC[N+]12CCC(C3CCCCC3)(CC1)CC2)c1ccc(Cl)c(Cl)c1)C(=O)c1cc(C(F)(F)F)cc(C(F)(F)F)c1 | – | 5.56 µM (active)
11 | CCN(CC)C(=O)c1cc(S(=O)(=O)Cc2ccccc2)c(N2CCC(c3ccccc3)CC2)cc1N(CC)CCN(C)C | – | 4.69 µM (active)
12 | CC(C)(C)c1cc(/C=C2\SC(N)=NC2=O)cc(C(C)(C)C)c1O | – | 20 µM (active)
13 | COCC(C)OCC(C)OCC(C)O (stereo not given) | inactive | –
14 | COc1cccc([C@H](O)C2CCN(CCc3ccc(F)cc3)CC2)c1OC | inactive | –
15 | CC(C)(C)c1csc(-c2cc3cc(OCc4ccccc4CC(=O)O)ccc3o2)n1 | – | 11.3 µM (active)
16 | CCN(Cc1cccnc1)C(=O)c1cccc(Cl)c1[C@]1(C)C(=O)N(Cc2ccc(OC)cc2OC)c2ccc(Cl)cc21 | – | 9.31 µM (active)
17 | c1ccc2ccccc2c1 | inactive | –
18 | c1ccc(C[n+]2cccc3ccccc32)cc1 | inactive | –
19 | NC(=O)c1nc(-c2cccc(-c3cc(F)ccc3OCC(F)(F)C(F)(F)F)c2)n[nH]1 | – | 32.8 µM (active)
20 | Cc1occc1C(=O)Nc1ccc(C(=O)N2CCC(F)(F)/C(=C\C(=O)N3CCC(N4CCCCC4)CC3)c3ccccc32)cc1 | inactive | –

Row | SMILES | outcome | AC50
21 | Cc1ncc(CO)c(CO)c1O | inactive | –
22 | Cc1oc2c(NC(=O)c3c(Cl)cccc3Cl)cccc2c1C(C)(C)O | – | 14.2 µM (active)
23 | CC1(C)NC(=O)N(c2ccc([N+](=O)[O-])c(C(F)(F)F)c2)C1=O | inactive | –
24 | C[C@]12CC[C@@H]3c4ccc(O)cc4CC[C@H]3[C@@H]1CC[C@H]2O | inactive | –
25 | O=C(O)c1ccccc1C(=O)OCc1ccccc1 | inactive | –
26 | Cc1ccc(C(C)C)cc1 | inactive | –
27 | O=C(O)c1ccccc1-n1cc(C(=O)O)c(=O)c2cc(Nc3c(F)cc(F)cc3Cl)c(Cl)cc21 | inactive | –
28 | OC12N=C(c3ccccc3)SC1Cc1cc(Cl)ccc12 (stereo not given) | inactive | –
29 | CCCCCCCCN(C)CCCCCCCC | inactive | –
30 | Cc1cc(F)ccc1-c1cc(N2CC[C@@H](O)[C@H]2CO)ncc1N(C)C(=O)C(C)(C)c1cc(C(F)(F)F)cc(C(F)(F)F)c1 | – | 11.3 µM (active)
31 | CCCCCCCCOC(=O)c1cc(O)c(O)c(O)c1 | – | 15.2 µM (active)
32 | c1ccc2n[nH]nc2c1 | inactive | –
33 | Clc1ccccc1C(c1ccccc1)(c1ccccc1)n1ccnc1 | – | 5.57 µM (active)
34 | O=C(Nc1ccc(Cl)cc1)Nc1ccc(Cl)c(Cl)c1 | – | 0.7 µM (active)
35 | CCOC(=O)O[C@H](C)OC(=O)c1ccc2c(c1)cc(C(=O)NC1CCN(C(C)C)CC1)n2Cc1cc(-c2ccc(Cl)s2)on1 | – | 3.81 µM (active)
36 | Cc1cccc2ccccc12 | inactive | –
37 | CC[C@H](NC(=O)c1cc(F)ccc1NS(=O)(=O)c1cccc2cccnc12)c1ccccc1 | inactive | –
38 | OCCO | inactive | –
39 | Cc1ccc2oc(CN(Cc3ccccc3)C(=O)Nc3c(F)cc(F)cc3F)c(-c3ccc(Cl)cc3)c2c1 | – | 0.999 µM (active)
40 | CCCCCc1ccc(N)cc1 | inactive | –
